Measurements as given in PubChem BioAssay AID720519 (National Center for Advancing Translational Sciences (NCATS), 2013).
Inconclusive results are not listed. Active and inactive are the calls of the source. The call rests on the fitted dose curve; in most records, active means well fitted activation curve with a large enough effect; inconclusive means small, poorly fitted or top-dose-only effect; inactive means flat fitted curve, though single readings scatter.

Assay: qHTS for Inhibitors of Cell Surface uPA Generation: Confirmatory Assay for Cherry-picked Compounds
Conditions: cell surface uPA activity generation, qHTS confirmation; series mostly up to 115 µM
Excerpt: The overall objective of this project is to perform a quantitative high throughput screen (qHTS) to identify novel compounds that inhibit the generation of cell surface urokinase activity. The urokinase plasminogen activator (uPA) is one of the two primary endogenous systems that mediate plasminogen activation into plasmin. Members of this system, including uPA and its receptor (uPAR), are overexpressed in several malignant tumors. This system plays a major role in adhesion, migration, invasion and metastasis of cancer cells. Small molecule inhibitors of the uPA system will serve as probes to understand the molecular mechanisms of the uPA cascade and better understanding the micro-environmental circumstances that facilitate the activation of plasminogen by uPA, and finally may provide novel candidate agents for anticancer drug therapy.
[…] […] Upon inhibition of the uPA activation cascade, the subsequent cell surface uPA activity-dependent translocation of LF into the cytoplasm is inhibited. ATP-Lite is used to measure intracellular ATP concentrations (measure cell viability) which remain increased if LF entry into the cytoplasm is inhibited. This validation assay was performed using a small set of cherry picked compounds. Activation of cell viability (increase in luminescence signal) due to inhibition of the cell surface uPA generation is the desired outcome of this assay.
NIH Chemical Genomics Center [NCGC]
NIH Molecular Libraries Probe Centers Network [MLPCN]
Assay Submitter (PI): Thomas Bugge, National Institute of Dental and Craniofacial Research, NIH
Cultured RAW 264.7 were dispensed into 1536-well clear bottom, white walled tissue culture plates at a density of 4000 cells/well and were incubated overnight (12-16 h) at 37 C in a 5% CO2 incubator. Serially diluted compounds (1:5 dilution) in 23 nl DMSO were added to cells (0.0024 uM to 3.83 uM final concentration). […] Compound and reagent-treated plates were incubated for 24 h at 37 C in a 5% CO2 incubator. Three microliter of PerkinElmer ATPlite was then added to each well and luminescence was detected using the PerkinElmer ViewLux plate reader for a 5 sec exposure.

Potency, inactive:
CCC(=O)N(Cc1cc2ccc(C)cc2[nH]c1=O)c1ccccc1OC
COc1ccc(CCN=c2c([N+](=O)[O-])nn(-c3cccc(C)c3)n2O)cc1OC
Cc1cc(N)n(Cc2ccc(Cl)cc2)n1
CCC(C(=O)NCc1ccc(C)cc1)c1ccccc1 (stereo not given)
Cc1ccc(Nc2nc(Cl)c(C=O)s2)cc1
O=[N+]([O-])c1cccc2c(N3CCOCC3)ccnc12
O=C1NC(CCc2ccccc2)C(=O)N1Cc1ccccc1Cl (stereo not given)
CCOC(=O)Cn1c(=O)cc(C)c2cccc(C)c21
COc1ccccc1NS(=O)(=O)c1cc(NC(=O)CCc2nc3ccccc3c(=O)[nH]2)ccc1C
COc1cccc(NC(=O)c2nnn(CC(=O)Nc3cc(C)cc(C)c3)c2N)c1
CN(/N=C/c1cc(Cl)cc(Cl)c1O)C(=S)NC(C)(C)C
Cc1c(C(=O)N2CCN(S(=O)(=O)c3cccs3)CC2)oc2ccc(F)cc12
CCc1ccccc1N(CC(=O)N1CCCC1)S(C)(=O)=O
O=C(Cc1ccccc1)Nc1ccc(NC(=O)c2ccccc2)c(Cl)c1
O=C(CC1(O)C(=O)Nc2ccccc21)c1cccc(Br)c1 (stereo not given)
CCCCn1c(N)c(N(CCC(C)C)C(=O)c2sc3nc4n(c(=O)c3c2C)CCC4)c(=O)[nH]c1=O
COc1ccccc1C(=O)NCCC(=O)NCC(c1ccc(F)cc1)N1CCOCC1 (stereo not given)
CCc1ccccc1N1C(=O)CC(Sc2nccc(C)n2)C1=O (stereo not given)
Cc1cnc(CNC(=O)CC2C(=O)NCCN2Cc2ccccc2C(F)(F)F)cn1 (stereo not given)
Cc1ccc(C(CC(=O)N2CCCC2)c2ccccc2)c(O)c1 (stereo not given)
[N-]=[N+]=NC1C[C@H](n2ccc(=O)[nH]c2=O)O[C@@H]1CO (stereo not given in full)
CCN1CCCCC(=N/O)/C(=N/O)CCCC1
COc1ccc(-n2nc(C(=O)Nc3cc(OC)c(OC)c(OC)c3)c3ccccc3c2=O)c(OC)c1
O=C(O)CNS(=O)(=O)c1ccc2c(c1)Cc1cc(S(=O)(=O)NCC(=O)O)ccc1-2
COc1ccc(OC)c(NC(=O)C2CCCN2C(=O)C2CCC(C)CC2)c1 (stereo not given)
Cc1ccc(S(=O)(=O)NCC(=O)N/N=C/c2ccc(Cl)cc2)cc1
COc1ccccc1N1CCN(C2CC(=O)N(c3ccccc3)C2=O)CC1 (stereo not given)
COc1ccc(S(=O)(=O)c2c(O)c3ccc(C(=O)Nc4ccccc4)cc3[nH]c2=O)cc1
COc1ccc(C(=O)NC(=S)Nc2ccc(NC(=O)c3ccco3)cc2)cc1[N+](=O)[O-]
CCC(C)Sc1nnc(NS(=O)(=O)Cc2ccccc2)s1 (stereo not given)
COc1ccc(N2CC(C(=O)Nc3nnc(SCCC4OCCO4)s3)CC2=O)cc1 (stereo not given)
CCOc1ccc(CCNC(=O)Cc2ccc(NC3=NC4CS(=O)(=O)CC4S3)cc2)cc1OCC (stereo not given)
CC1=C(C(=O)OCc2ccccc2)C(c2cccc([N+](=O)[O-])c2)NC(=O)N1 (stereo not given)
O=C(COC(=O)c1cc([N+](=O)[O-])ccc1NCCO)NCc1cccs1
NS(=O)(=O)c1ccc(CCNC(=O)c2ccc(Cl)s2)cc1
O=C(COC(=O)C1CC2C=CC1C2)NCc1ccccc1Cl (stereo not given)
NC(=O)c1ccccc1NC(=O)CC12CC3CC(CC(C3)C1)C2
Cc1ccc(-n2ncc(C(=O)NC3CC3)c2C2CCN(C(=O)OC(C)(C)C)CC2)cc1
O=C(O)CC1(CC(=O)NCc2ccc(Cl)cc2)CCCCC1
COCCN(C(=O)c1ccc(OC2CCN(S(=O)(=O)N(C)C)CC2)cc1)C(C)C
